This is one part of a sample in which the strongest signals are shown more often than they occur.
Tests used:
Assay in all cases: glycan array binding signal (z-score within array); higher = stronger binding
Details in all cases: glycan notation: IUPAC condensed, linker removed
Fuc(a1-2)Gal(b1-3)GlcNAc = target: Fuc(a1-2)Gal(b1-3)GlcNAc
In short: (§1)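 The Consortium for Functional Glycomics database supplied 3228 glycan arrays, of which those lacking an available protein sequence were dropped. The binding signal, a within-array Z-score, was averaged across arrays of the same protein sequence and across linkers. Negative scores can be read as non-binding.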

[1] = target: Fuc(a1-2)Gal(b1-3)GlcNAc(b1-2)Man(a1-3)[Fuc(a1-2)Gal(b1-3)GlcNAc(b1-2)Man(a1-6)]Man(b1-4)GlcNAc(b1-4)[Fuc(a1-6)]GlcNAc
In short: as §1

[2] = target: Fuc(a1-2)Gal(b1-3)GlcNAc(b1-3)Gal(b1-4)Glc
In short: as §1

[3] = target: Fuc(a1-2)Gal(b1-3)GlcNAc(b1-3)GalNAc
In short: as §1

[4] = target: Fuc(a1-2)Gal(b1-3)GlcNAc6S
In short: as §1

Fuc(a1-2)Gal(b1-4)Glc = target: Fuc(a1-2)Gal(b1-4)Glc
In short: as §1

Fuc(a1-2)Gal(b1-4)Glc6S = target: Fuc(a1-2)Gal(b1-4)Glc6S
In short: as §1

[5] = target: Fuc(a1-2)Gal(b1-4)GlcNAc(b1-3)Gal(b1-4)GlcNAc
In short: as §1

[6] = target: Fuc(a1-2)Gal3S(b1-4)GlcNAc
In short: as §1

[7] = target: Fuc(a1-2)Gal6S(b1-3)GlcNAc6S
In short: as §1

[8] = target: Fuc(a1-2)[Gal(a1-3)]Gal(b1-3)GlcNAc
In short: as §1

[9] = target: Fuc(a1-2)[Gal(a1-3)]Gal(b1-3)GlcNAc(b1-2)Man(a1-3)[Fuc(a1-2)[Gal(a1-3)]Gal(b1-3)GlcNAc(b1-2)Man(a1-6)]Man(b1-4)GlcNAc(b1-4)[Fuc(a1-6)]GlcNAc
In short: as §1

[10] = target: Fuc(a1-2)[Gal(a1-3)]Gal(b1-4)GlcNAc(b1-2)Man
In short: as §1

[11] = target: Fuc(a1-2)[Gal(a1-3)]Gal(b1-4)GlcNAc(b1-2)Man(a1-3)[Fuc(a1-2)[Gal(a1-3)]Gal(b1-4)GlcNAc(b1-2)Man(a1-6)]Man(b1-4)GlcNAc(b1-4)GlcNAc
In short: as §1

[12] = target: Fuc(a1-2)[Gal(a1-4)]Gal(b1-4)GlcNAc
In short: as §1

[13] = target: Fuc(a1-2)[GalNAc(a1-3)]Gal(b1-4)GlcNAc(b1-2)Man
In short: as §1

[14] = target: Fuc(a1-2)[GalNAc(b1-3)]Gal
In short: as §1

[15] = target: Gal(a1-3)Gal(b1-4)[Fuc(a1-3)]GlcNAc
In short: as §1

Gal(a1-4)Gal(b1-4)Glc = target: Gal(a1-4)Gal(b1-4)Glc
In short: as §1

Gal(b1-3)Gal(b1-4)GlcNAc = target: Gal(b1-3)Gal(b1-4)GlcNAc
In short: as §1

[16] = target: Gal(b1-3)GlcNAc(b1-3)Gal(b1-4)GlcNAc
In short: as §1

[17] = target: Gal(b1-3)[Neu5Ac(a2-6)]GalNAc
In short: as §1

[18] = target: Gal(b1-4)GlcNAc(b1-2)Man(a1-3)[Gal(b1-4)GlcNAc(b1-2)Man(a1-6)][Gal(b1-4)GlcNAc(b1-4)]Man(b1-4)GlcNAc(b1-4)[Fuc(a1-6)]GlcNAc
In short: as §1

[19] = target: Gal(b1-4)GlcNAc(b1-2)Man(a1-3)[GlcNAc(b1-2)Man(a1-6)]Man(b1-4)GlcNAc(b1-4)GlcNAc
In short: as §1

[20] = target: Gal(b1-4)GlcNAc(b1-3)Gal(b1-3)GlcNAc
In short: as §1

[21] = target: Gal(b1-4)GlcNAc(b1-3)Gal(b1-4)GlcNAc(b1-3)Gal(b1-4)GlcNAc(b1-3)Gal(b1-4)GlcNAc(b1-3)Gal(b1-4)GlcNAc(b1-3)Gal(b1-4)GlcNAc(b1-2)Man(a1-3)[Gal(b1-4)GlcNAc(b1-3)Gal(b1-4)GlcNAc(b1-3)Gal(b1-4)GlcNAc(b1-3)Gal(b1-4)GlcNAc(b1-3)Gal(b1-4)GlcNAc(b1-3)Gal(b1-4)GlcNAc(b1-2)Man(a1-6)]Man(b1-4)GlcNAc(b1-4)GlcNAc
In short: as §1

[22] = target: Gal3S(b1-3)[Fuc(a1-4)]GlcNAc
In short: as §1

Gal6S(b1-3)GlcNAc6S = target: Gal6S(b1-3)GlcNAc6S
In short: as §1

GalNAc(b1-3)GalNAc = target: GalNAc(b1-3)GalNAc
In short: as §1

GlcNAc(b1-3)Gal(b1-4)Glc = target: GlcNAc(b1-3)Gal(b1-4)Glc
In short: as §1

B1: CML1 (Coprinopsis cinerea) (protein)
chain: MAIFHTGSELFIITRGPGKLTLLTWGGLNNLRSVIGAIPTENTGVTKWAVSFSHNYTRFSFIWEGQGEACYQIGNGLTRSPVGRSWSSSSTIHWGSSTVITEDVTSVVPGAVNRDKVTTAYALPDNL
- glycan array binding signal (z-score) (Fuc(a1-2)Gal(b1-3)GlcNAc): 5.31
- glycan array binding signal (z-score) [1]: 1.34
- glycan array binding signal (z-score) [2]: 4.85
- glycan array binding signal (z-score) [3]: 3.31
- glycan array binding signal (z-score) [4]: 4.12
- glycan array binding signal (z-score) (Fuc(a1-2)Gal(b1-4)Glc): -0.039
- glycan array binding signal (z-score) (Fuc(a1-2)Gal(b1-4)Glc6S): 1.38
- glycan array binding signal (z-score) [5]: -0.335
- glycan array binding signal (z-score) [6]: -0.157
- glycan array binding signal (z-score) [7]: 3.67
- glycan array binding signal (z-score) [8]: 3.51
- glycan array binding signal (z-score) [9]: 1.07
- glycan array binding signal (z-score) [10]: -0.329
- glycan array binding signal (z-score) [11]: -0.242
- glycan array binding signal (z-score) [12]: -0.314
- glycan array binding signal (z-score) [13]: -0.348
- glycan array binding signal (z-score) [14]: -0.318
- glycan array binding signal (z-score) [15]: -0.346
- glycan array binding signal (z-score) (Gal(a1-4)Gal(b1-4)Glc): -0.322
- glycan array binding signal (z-score) (Gal(b1-3)Gal(b1-4)GlcNAc): -0.329
- glycan array binding signal (z-score) [16]: -0.339
- glycan array binding signal (z-score) [17]: -0.338
- glycan array binding signal (z-score) [18]: -0.348
- glycan array binding signal (z-score) [19]: -0.342
- glycan array binding signal (z-score) [20]: -0.326
- glycan array binding signal (z-score) [21]: -0.303
- glycan array binding signal (z-score) [22]: 3.48
- glycan array binding signal (z-score) (Gal6S(b1-3)GlcNAc6S): -0.336
- glycan array binding signal (z-score) (GalNAc(b1-3)GalNAc): -0.349
- glycan array binding signal (z-score) (GlcNAc(b1-3)Gal(b1-4)Glc): -0.323

From the supplement of paper PMC8728848
